# Data from the supplement of paper PMC10941209.
# System: HFF
# Assay: cell viability relative to DMSO control; higher = less cytotoxic
# Conditions: 1 µM; 72 h
# Experimental: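 Single-dose cytotoxicity screen of the MMV Pandemic Response Box at 1 uM on human foreskin fibroblasts (HFF), 72 h at 37 C. Viability measured by MTT (OD 550 nm) and normalised to the DMSO control (% survival).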
row,Structure (SMILES),cell viability
1,CCCCCOc1ccc(/C=C2\Oc3c(ccc(O)c3O)C2=O)c(O)c1,69.6%
2,CC(C)(C)c1ccc(OCCn2nc(C(=O)O)c3ccccc3c2=O)cc1,70%
3,Nc1nc(-c2ccccc2)nc2c1ncn2[C@@H]1O[C@H](COS(=O)(=O)NC(=O)c2ccccc2O)[C@@H](O)[C@H]1O,72.2%
4,O=C(O)COc1cccc2c1CC[C@](O)(COC(=O)N(c1ccccc1)c1ccccc1)C2,68.5%
5,N#Cc1cc([N+](=O)[O-])ccc1Oc1ccccc1Cl,72.5%
6,O=C(N[C@H](CCS)C(=O)N[C@H](Cc1ccccc1)C(=O)O)c1cc2ccccc2[nH]1,67.6%
7,COc1ccc(NC(=O)CC2Sc3ncnn3C2=O)cc1 (stereo not given),73.4%
8,CCN(CC)S(=O)(=O)c1ccc(Cl)c(C(=O)Nc2sc3c(c2C#N)CCCC3)c1,60.2%
9,CC(=O)Oc1ccccc1C(=O)Nc1ncc([N+](=O)[O-])s1,62.8%
10,Clc1cccc(-c2nnc(-c3ccccc3)o2)c1,64.1%
11,COc1ccc2nc(-c3ccccc3)cc(O)c2c1,75%
12,COC1CC2CCC(C)C(O)(O2)C(=O)C(=O)N2CCCCC2C(=O)OC(C(C)CC2CCC(OCCO)C(OC)C2)CC(=O)C(C)/C=C(\C)C(O)C(OC)C(=O)C(C)CC(C)/C=C/C=C/C=C/1C (stereo not given),60.8%
13,C[C@@H](O)[C@H](N)C(=O)NS(=O)(=O)c1cccc(-c2ccc3[nH]ncc3c2)c1,63.3%
14,CC(N)C12CC3CC(CC(C3)C1)C2 (stereo not given),63.2%
15,CN(C)CCNC(=O)c1cccc2cccnc12,61.2%
16,COC(=O)Nc1nc2cc([S+]([O-])c3ccccc3)ccc2[nH]1 (stereo not given),64.6%
17,Oc1cccc(C(Nc2nccs2)c2ccc3cccnc3c2O)c1 (stereo not given),72%
18,Nc1nnc(-c2ccc(Cl)cc2)s1,62.7%
19,NCCCc1ccccc1C(=O)Nc1ncc([N+](=O)O)s1,65%
20,NCC(=O)Nc1ccc(-n2nc(C(F)(F)F)cc2-c2ccc3c(ccc4ccccc43)c2)cc1,80.7%

row,Structure (SMILES),cell viability
1,C[C@H](c1cccc2ccccc12)N(C)Cc1ccccc1,65.7%
2,CCc1cc(CCCOc2c(C)cc(-c3noc(C(F)(F)F)n3)cc2C)on1,69.3%
3,CN(C(=O)C1(c2ccc(Cl)cc2)CCC1)c1ccccc1,63.2%
4,Clc1cc(Cl)c2c(c1)CCc1ccccc1C2n1ccnc1 (stereo not given),80.7%
5,C[C@H](NC(CC(=O)c1ccccc1C(F)(F)F)C(=O)O)c1ccccc1 (stereo not given in full),63.6%
6,CC(C)(C)c1cccc(-c2nc3cc(C(=N)N)ccc3[nH]2)c1O,64.8%
7,Fc1ccc2c(/C=C/c3nnn[nH]3)c[nH]c2c1,71.2%
8,O=C(CCc1ccc2c(c1)OCO2)NCc1ccc(-c2ccccc2F)cc1,65.7%
9,CC(=O)N1c2ccccc2NC2=C(C(=O)CC(C)(C)C2)C1c1ccc(OCc2ccccc2)cc1 (stereo not given),70.4%
10,Cc1ccn2c(C(=O)NCc3ccccc3)c(C)nc2c1,66.8%
11,CC(C)CCN1C(=O)C(C2=NS(=O)(=O)c3cc(NS(C)(=O)=O)ccc3N2)=C(O)[C@@H]2[C@H]3CC[C@H](C3)[C@@H]21,67.8%
12,CSC[C@H]1CN(Cc2c[nH]c3c(N)ncnc23)C[C@@H]1O,61.5%
13,CC(Cc1ccccc1)C(=O)Nc1ccc(Cl)cc1C(=O)O (stereo not given),65%
14,CN1CCN(c2ccc3[nH]c(-c4ccc5[nH]c(-c6ccc(O)cc6)nc5c4)nc3c2)CC1,68.8%
15,CC1(C)Cc2c(C#N)c(SCCc3ccccc3)nc(N3CCOCC3)c2CO1,81.4%
16,C[C@H](NC(=O)C(=O)Nc1ccccc1C(C)(C)C)C(=O)N[C@@H](CC(=O)O)C(=O)COc1c(F)c(F)cc(F)c1F,55.9%
17,Nc1nc(NC2Cc3ccc(F)cc3C2)nc(N2CCCCC2)n1 (stereo not given),72.4%
18,COc1c(NC(=O)[C@H]2CC[C@@H](COc3ccc([N+](=O)[O-])cc3)CC2)c(F)cc2c(=O)c(C(=O)O)cn(C3CC3)c12,62.8%
19,O=c1[nH]cnc2c1ncn2[C@H]1CC[C@@H](CO)O1,72.2%
20,CCOC(=O)N[C@@H]1CC[C@@H]2[C@@H](C1)C[C@H]1C(=O)O[C@H](C)[C@H]1[C@H]2/C=C/c1ccc(-c2cccc(F)c2)cn1,55.3%
